# PubChem BioAssay AID652154 (Broad Institute, 2013)
# Among all 360,000 compounds or so, about 4,200 (1.2%) were called active. The sample as a whole holds a higher share of actives than the screen did. A number with no mark means an inactive call.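 Rule for the calls: active = mean replicate inhibition at least 60% with every replicate also reaching 60%; inconclusive = only one of the two criteria is met; inactive = mean below 60% and not all replicates reaching 60%.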
# Assay: PAX8 transcriptional activity inhibition in RMG-I – RMG-I cells, luciferase, single concentration, primary screen (AID 652154);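 note: luciferase light reporting Pax8 driven TPO promoter activity; plate controls were median of neutral control wells for no effect and mitoxantrone controls for full effect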
# Conditions: RMG-I TPO-luciferase reporter, SteadyGlo, 24 h; at 12.6 µM; stronger effect = higher value
row,Compound,inhibition
1,CC1CCCCC1NC(=O)/C(C#N)=C/C=C/c1ccccc1[N+](=O)[O-] (stereo unspecified),91.1% (active)
2,Cn1ccc(=Nc2ccc(NC(=O)c3ccc(N=c4ccn(C)c5ccc([N+](=O)[O-])cc45)cc3)cc2)cc1,79.6% (active)
3,O=C(c1ccncc1)N1CC(=O)N2[C@H](CO)[C@@H](c3ccc(-c4cccnc4)cc3)[C@H]2C1,7.54%
4,O=C1/C(=C\c2ccc([N+](=O)[O-])cc2)CS(=O)(=O)C/C1=C/c1ccc([N+](=O)[O-])cc1,122% (active)
5,C[C@@H]1CCCCO[C@@H](CN(C)S(=O)(=O)c2cccs2)[C@@H](C)CN([C@@H](C)CO)C(=O)c2cc(NS(=O)(=O)c3ccc(F)cc3)ccc2O1,32%
6,COc1ccc(/C(N)=N/OC(=O)Cc2ccccc2)cc1,-143%
7,O=C(NCCN1CCOCC1)c1ccc2c(c1)N(Cc1cccc(Cl)c1)C(=O)c1ccccc1S2(=O)=O,-1.71%
8,COc1ccc2[nH]c(C(=O)N/N=C/c3cc(OC)c(OC)c(OC)c3)cc2c1,85.3% (active)
9,O=C(C[C@H]1CC[C@@H]2[C@H](COC[C@H](O)CN2C(=O)c2ccc3c(c2)OCO3)O1)NC1CCC1,-16.6%
10,CCCN1[C@H](C(=O)N2CCCCC2)[C@@H](CO)[C@@H]2Cn3c(ccc(-c4ccccc4F)c3=O)[C@@H]21,-10.5%
11,C[C@@H]1CCCCO[C@H](CN(C)C(=O)Nc2ccc(C(F)(F)F)cc2)[C@H](C)CN([C@H](C)CO)C(=O)c2cc(NC(=O)Nc3ccc(C(F)(F)F)cc3)ccc2O1,17.5%
12,CS(=O)(=O)Nc1cccc(-c2cn3ccccc3n2)c1,-44.1%
13,C[C@H](CO)N1C[C@H](C)[C@H](CN(C)CC2CC2)Oc2cc(-c3ccc(F)cc3)ccc2S1(=O)=O,-2.31%
14,CCC1Oc2ccccc2N(CC(=O)NCCCN2CCN(CC)CC2)C1=O (stereo unspecified),5.58%
15,CCCN1C[C@@H](C)[C@@H](OC)CN(C)C(=O)c2cc(NC(=O)Nc3cccc(F)c3)ccc2OC[C@@H]1C,13.5%
16,CC(=O)Nc1ccc2c(c1)C(=O)N(C)[C@@H]1CC[C@H](CC(=O)NCc3ccccc3)O[C@H]1CO2,-2.89%
17,CNC(=O)C[C@H]1CC[C@@H]2[C@@H](COc3ccc(NC(=O)c4ccc(F)c(F)c4)cc3C(=O)N2C)O1,-18.3%
18,C[C@@H]1CN([C@H](C)CO)C(=O)c2cc(NC(=O)Nc3ccc(F)cc3)ccc2O[C@@H](C)CCCCO[C@H]1CN(C)Cc1ccc(Cl)c(Cl)c1,77.5% (active)
19,C[C@H](CO)N1C[C@H](C)[C@H](CN(C)C(=O)NC2CCCCC2)OCCCC[C@H](C)Oc2ccc(NC(=O)Nc3ccc4c(c3)OCO4)cc2C1=O,29.3%
20,C=CCC[C@@H](Cc1ccc(F)cc1)C(=O)OC[C@@H](C)NC(=O)[C@H](CC=C)CC(=O)N(CCO)Cc1ccccc1,31.4%
21,CN(C)CC#Cc1ccc([C@@H]2[C@H](CO)N3CCCCN(C(=O)NC4CCCC4)C[C@@H]23)cc1,6.59%
22,C[C@@H]1CN([C@@H](C)CO)C(=O)c2cc(NC(=O)Nc3cccc4ccccc34)ccc2O[C@@H](C)CCCCO[C@H]1CN(C)Cc1ccccc1,-1.82%
23,CN1CCCCN2[C@@H](CO)[C@@H](c3ccc(C4=CCCC4)cc3)[C@@H]2C1,-5.77%
24,COc1ccc(C(=O)Nc2cccc(S(C)(=O)=O)c2)cc1,-14.4%

row,Compound,inhibition
1,C[C@@H]1CN([C@H](C)CO)C(=O)c2cccc(NC(=O)CCCCCC(=O)Nc3ccccc3N)c2O[C@H]1CN(C)Cc1ccc(Oc2ccccc2)cc1,71.9% (active)
2,O=C(NNc1ccccc1Cl)C(O)(c1cccc(C(F)(F)F)c1)c1cccc(C(F)(F)F)c1,66.8% (active)
3,Cc1ccc(/C=N/NC(=O)COc2ccccc2-c2ccccc2)cc1,87.7% (active)
4,Cc1ccc(-c2cnc3c(c2)C(=O)N([C@H](C)CO)C[C@H](C)[C@@H](CN(C)C(=O)c2cccc(F)c2)O3)cc1,6.03%
5,C[C@@H]1CCCCO[C@@H](CN(C)C(=O)Nc2ccc(C(F)(F)F)cc2)[C@H](C)CN([C@H](C)CO)C(=O)c2cc(NC(=O)c3ccccc3)ccc2O1,-6.62%
6,Cc1nc2c(c(C)nn2-c2ccccc2)c(C)c1C,12.6%
7,C[C@H](CO)N1C[C@H](C)[C@@H](CN(C)Cc2cncnc2)Oc2cc(-c3ccccc3)ccc2S1(=O)=O,1.94%
8,COc1cc(OC)cc(C(=O)NCCSCc2ccco2)c1,3.2%
9,C[C@H](CO)N1C[C@H](C)[C@@H](CN(C)Cc2ccncc2)Oc2ccc(NS(=O)(=O)c3ccc(Cl)cc3)cc2CC1=O,20.9%
10,COc1ccc(CN(C)C[C@H]2OCCCC[C@@H](C)Oc3ccc(NC(=O)Nc4cccc5ccccc45)cc3C(=O)N([C@H](C)CO)C[C@@H]2C)cc1,14.2%
11,COc1ccc(C(=O)NC(=S)NNC(=O)c2c(-c3ccccc3)noc2C)cc1,103% (active)
12,Cc1onc(-c2ccccc2)c1C(=O)N=C(N)c1ccc(Cl)cc1,8.52%
13,Cn1cnc(CCNC(=O)C[C@H]2CC[C@H]3[C@@H](COC[C@@H](O)CN3C(=O)Nc3ccc(C(F)(F)F)cc3)O2)c1,-9.72%
14,CCCNC(=O)N1[C@@H]2c3ccc(-c4ccccc4OC)c(=O)n3C[C@H]1[C@H](CO)[C@H]2C(=O)N(C)C,-4.26%
15,O=C(C1CCCC1)N1CCCCN2[C@@H](CO)[C@H](c3ccc(-c4cccc(F)c4)cc3)[C@@H]2C1,6.9%
16,C[C@@H]1CN([C@@H](C)CO)C(=O)Cc2cc(NC(=O)Nc3ccc(F)cc3)ccc2O[C@@H]1CN(C)C,-0.58%
17,CS/C(=C\C(=O)c1ccco1)Nc1ccccc1Cl,30.8%
18,CCN1/C(=C\c2ccc3ccccc3[n+]2CC)Sc2cc(C)ccc21,93.7% (active)
19,CN(C)C(=O)c1cccc(-c2cnc3c(NC=O)cc(-c4ccc(F)cc4)cn23)c1,33.9%
20,O=C(Cc1ccccc1)N1CC2(C1)[C@H](c1ccccc1)[C@@H](CO)N2C(=O)c1cccnc1,-7.25%
21,CN(Cc1cccs1)C(=O)CN1C(=O)c2ccccc2S1(=O)=O,-105%
22,C[C@@H]1CN([C@H](C)CO)C(=O)c2cc(NC(=O)c3ccncc3)ccc2O[C@@H]1CN(C)C(=O)Nc1ccc(F)cc1,-12.7%
23,CNC(=O)C[C@H]1CC[C@H]2[C@H](COc3ccc(NC(=O)c4cc(C)on4)cc3C(=O)N2C)O1,57.2%
24,O=C(C[C@@H]1C[C@@H]2c3cc(NC(=O)C4CCOCC4)ccc3O[C@@H]2[C@@H](CO)O1)NC1CCCCC1,8.24%

row,Compound,inhibition
1,CNC(=O)C1CCN(S(=O)(=O)c2c(C)noc2/C=C/c2cccc(C)c2)CC1,-0.657%
2,COc1ccc2[nH]c(C(=O)Nc3ccccc3Cl)cc2c1,-22.1%
3,O=C(Nc1ccc(F)cc1)N1CCCCN2[C@H](CO)[C@H](c3ccc(C#Cc4ccccc4)cc3)[C@H]2C1,38%
4,C[C@H](CO)N1C[C@H](C)[C@@H](CN(C)Cc2ccc(C(F)(F)F)cc2)OCc2ccccc2-c2c(n(C)c3ccccc23)C1=O,24%
5,C/C=C/c1ccc([C@@H]2[C@@H](CO)N(C(C)=O)[C@H]2CN(C)C(=O)CN(C)C)cc1,0.935%
6,COc1ccc(/C=C2/CCCc3ccccc3C2=O)cc1,-38.8%
7,C[C@H](CO)N1C[C@H](C)[C@@H](CN(C)C)OCCCC[C@H](C)Oc2ccc(NC(=O)C3CCCCC3)cc2C1=O,-11.4%
8,COc1ccc(NC(=O)Nc2ccc3c(c2)[C@@H]2C[C@H](CC(=O)N[C@@H](C)c4ccccc4)O[C@@H](CO)[C@@H]2O3)cc1,-20.1%
9,C[C@@H]1CCCCO[C@H](CN(C)C(=O)Nc2ccc(C(F)(F)F)cc2)[C@@H](C)CN([C@@H](C)CO)C(=O)c2cc(NS(=O)(=O)c3cccs3)ccc2O1,80.1% (active)
10,O=C(CN1C(=O)c2ccccc2S1(=O)=O)N1CCc2ccccc21,90.5% (active)
11,COc1cccc(C#Cc2ccc([C@@H]3[C@H](C#N)N[C@H]3CO)cc2)c1,-230%
12,CC(C)C#Cc1ccc([C@H]2[C@@H](CO)N3CCCCN(C(=O)Nc4ccccc4)C[C@H]23)cc1,7.15%
13,COc1ccc(S(=O)(=O)Nc2ccc3c(c2)C(=O)N([C@@H](C)CO)C[C@H](C)[C@H](CN(C)S(=O)(=O)c2ccc(F)cc2)OCCCC[C@@H](C)O3)cc1,34%
14,C/C=C/c1cnc2c(c1)C(=O)N([C@H](C)CO)C[C@H](C)[C@@H](CN(C)C(=O)c1cccc(F)c1)O2,-7.23%
15,C[C@@H]1CCCCO[C@H](CN(C)Cc2ccc(Cl)c(Cl)c2)[C@@H](C)CN([C@@H](C)CO)C(=O)c2cc(NC(=O)Nc3ccccc3)ccc2O1,93.9% (active)
16,COc1cccc(S(=O)(=O)N2CCCCN3[C@H](C2)[C@H](c2ccc(C#CC(C)C)cc2)[C@@H]3CO)c1,69.8% (active)
17,C[C@@H]1CN([C@H](C)CO)C(=O)Cc2cc(NC(=O)CCC(F)(F)F)ccc2O[C@@H]1CN(C)Cc1ccncc1,-1.08%
18,CC(C)=CCc1ccc(O)c(=O)cc1C(C)C,79.1% (active)
19,COc1ccccc1-c1cn(CC[C@H]2CC[C@@H](NC(=O)Cc3ccccn3)[C@@H](CO)O2)nn1,-1.82%
20,CSc1nnc(NC(=O)c2nc(S(=O)(=O)Cc3ccc(C)cc3)ncc2Cl)s1,54.7%
21,C[C@@H]1CCCCO[C@H](CN(C)Cc2ccncc2)[C@@H](C)CN([C@H](C)CO)C(=O)c2cc(NC(=O)CCCN(C)C)ccc2O1,-4.23%
22,C[C@H](O)C#Cc1ccc2c(c1)O[C@H](CN(C)Cc1cncnc1)[C@H](C)CN([C@@H](C)CO)S2(=O)=O,19.4%
23,COc1ccccc1NC(=O)N1CC(=O)N2[C@H](C1)[C@H](c1ccc(C#Cc3ccccc3)cc1)[C@@H]2CO,61.7% (active)
